Bioassay records from PubChem.
NIH3T3 tox: cytotoxic compounds in NIH 3T3 cells; AID 1345082; NIH 3T3 viability, CellTiter-Glo ATP luminescence, 48-72 h; Potency, µM (series often up to 96.7 µM), for the others: top-dose activity change, negative = cytotoxicity, most hits filed as inhibitors; 94,000 tested, 4.3% active; active = well fitted curve in the direction sought with a large enough effect; inconclusive = small, poorly fitted or top-dose-only effect, or another doubt; inactive = no such curve, though single readings can be large; an effect the other way counts as inactive or inconclusive; note: % is set by controls: 0 for no effect and ±100 for the full control effect; nearly all actives have a fitted effect of over 55% in size
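Cytotoxicity was measured by CellTiter-Glo ATP luminescence after 48 or 72 h compound exposure at 37 °C. Mouse NIH 3T3 fibroblasts were seeded at 400 cells/well and dosed by 23 nL pin transfer.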
HEK cytotox: HEK 293 cell cytotoxicity | HEK 293 viability, ATP luminescence (CellTiter-Glo), 48-72 h | Potency, µM (top dose mostly 115 µM), for inactives: at the highest dose activity change, negative = cytotoxicity, most hits filed as inhibitors | AID 1345083 | 94,000 tested, 6.6% active; active = well fitted curve in the direction sought with a large enough effect; inconclusive = small, poorly fitted or top-dose-only effect, or another doubt; inactive = no such curve, though single readings can be large; an effect the other way counts as inactive or inconclusive; note: % is set by controls: 0 for no effect and ±100 for the full control effect; nearly all actives have a fitted effect of over 60% in size
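ATP-coupled CellTiter-Glo luminescence served as viability read-out, recorded 10 min after reagent addition at room temperature. HEK 293 cells, 250 cells/well, had been incubated with pintool-transferred compound for 48 or 72 hr at 37 degree Celsius.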
Luciferase inh: Photinus pyralis luciferase inhibition; purified P. pyralis luciferase, luminescence, biochemical; Potency, µM (highest dose often 115 µM), most hits filed as inhibitors; 76,000 tested, 2.5% active; AID 1347043; active = well fitted curve in the direction sought with a large enough effect; inconclusive = small, poorly fitted or top-dose-only effect, or another doubt; inactive = no such curve, though single readings can be large; an effect the other way counts as inactive or inconclusive; note: % is set by controls: 0 for no effect and ±100 for the full control effect; nearly all actives have a fitted effect of over 65% in size
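FLuc 10nM, D-luciferin 10uM, ATP 10uM, Mg acetate 10mM, Tris acetate pH 7.5, Tween/BSA; cpd qHTS; enzyme added last; CCD luminescence.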
hNpr1 antagonist: human Npr1 receptor antagonism; P16066; HEK293 hNpr1 GloSensor cGMP, ANP-stimulated luminescence; Potency, µM (doses to about 46.3 µM), for the others: top-dose activity change, negative = inhibition, actives largely listed as inhibitors; 76,000 tested, 1.6% active; AID 1347048; note: % is set by controls: 0 for no effect and ±100 for the full control effect; nearly all actives have a fitted effect of over 60% in size
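Compound pre-incubated 30 min at room temperature on GloSensor-loaded HEK293 cells stably carrying hNpr1 and the pGS-40F cGMP biosensor. Stimulation uses hNppA at 0.1 nM final; luminescence is taken at baseline and 20 min post-agonist.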
Npr1 antag conf: confirmation of human Npr1 natriuretic peptide receptor antagonists | shares compounds with hNpr1 antagonist | HEK293 hNpr1 cGMP GloSensor luminescence, ANP-stimulated | Potency, µM (highest dose often 57.6 µM), inactives show at the top dose activity change, negative = inhibition, usual class: inhibitors | 1,400 tested, 76% active; note: nearly all actives have a fitted effect of over 70% in size
Npr2 selectivity: antagonizes human Npr2, subtype selectivity check; Potency, µM (top dose mostly 57.6 µM), for the others: at the highest dose activity change, negative = inhibition, usual class: inhibitors; shares compounds with hNpr1 antagonist; HEK293 hNpr2 GloSensor cGMP luminescence, CNP-stimulated; 1,400 tested, 67% active; note: nearly all actives have a fitted effect of over 70% in size
Target sequence (P20594 whole entry, looked up): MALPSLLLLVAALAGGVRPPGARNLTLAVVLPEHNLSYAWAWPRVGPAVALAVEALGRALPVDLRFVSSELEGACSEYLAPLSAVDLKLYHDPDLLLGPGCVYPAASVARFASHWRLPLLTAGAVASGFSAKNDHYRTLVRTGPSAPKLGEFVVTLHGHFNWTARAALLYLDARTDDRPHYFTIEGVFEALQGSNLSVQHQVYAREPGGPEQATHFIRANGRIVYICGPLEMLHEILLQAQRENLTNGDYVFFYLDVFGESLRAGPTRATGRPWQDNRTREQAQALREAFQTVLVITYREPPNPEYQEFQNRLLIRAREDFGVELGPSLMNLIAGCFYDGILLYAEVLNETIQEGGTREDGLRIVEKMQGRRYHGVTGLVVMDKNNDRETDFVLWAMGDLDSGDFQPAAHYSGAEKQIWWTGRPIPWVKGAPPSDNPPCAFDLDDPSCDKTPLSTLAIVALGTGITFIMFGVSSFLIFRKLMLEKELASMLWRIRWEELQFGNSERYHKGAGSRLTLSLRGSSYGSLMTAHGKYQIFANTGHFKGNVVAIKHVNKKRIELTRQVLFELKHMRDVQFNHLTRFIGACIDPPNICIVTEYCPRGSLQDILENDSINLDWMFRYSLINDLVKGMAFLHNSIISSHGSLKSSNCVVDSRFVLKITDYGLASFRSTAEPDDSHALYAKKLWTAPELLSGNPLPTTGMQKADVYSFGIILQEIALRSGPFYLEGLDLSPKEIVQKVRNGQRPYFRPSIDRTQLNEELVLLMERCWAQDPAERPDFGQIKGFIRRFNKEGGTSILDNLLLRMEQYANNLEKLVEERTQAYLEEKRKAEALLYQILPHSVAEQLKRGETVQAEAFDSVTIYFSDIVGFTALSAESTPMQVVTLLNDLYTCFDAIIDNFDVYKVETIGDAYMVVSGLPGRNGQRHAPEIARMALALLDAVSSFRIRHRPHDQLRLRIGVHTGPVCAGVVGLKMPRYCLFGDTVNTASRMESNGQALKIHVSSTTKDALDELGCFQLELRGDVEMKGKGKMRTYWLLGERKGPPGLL
FLuc inh counter: counter-screen for Npr1 antagonists: firefly luciferase inhibitors. AID 1347047. purified FLuc enzyme, luminescence, Km substrate. shares compounds with hNpr1 antagonist. Potency, µM (titrated, usually from 57.6 µM), inactives show at the highest dose activity change, negative = inhibition, hits mostly inhibitors. 1,400 tested, 0.7% active; active = well fitted curve in the direction sought with a large enough effect; inconclusive = small, poorly fitted or top-dose-only effect, or another doubt; inactive = no such curve, though single readings can be large; an effect the other way counts as inactive or inconclusive; note: series mostly up to about 58 µM; 0% is about no effect
GloSensor cGMP: reduces cGMP signal in GloSensor control cells; shares compounds with hNpr1 antagonist; 1,400 tested, 69% active; Potency, µM (doses to about 57.6 µM), for inactives: at the top dose activity change, negative = inhibition, usual class: inhibitors; HEK293 GloSensor cGMP, SNP-stimulated, luminescence; note: % is set by controls: 0 for no effect and ±100 for the full control effect; nearly all actives have a fitted effect of over 70% in size
* marks the source's active call; other numbers are inactive results; [ ] = dose if it differs, or a comment. Hits are enriched below; roughly 11% of the tested compounds scored in any of these assays. Unless noted, calls come from the whole dose curve. Potency is the fitted concentration of half-maximal effect.

What do the screens show for `CCN1c2cc(C(=O)Nc3cccc(F)c3)ccc2C(=O)N2CCCCC21` (centres undefined)?
NIH3T3 tox: inconclusive; HEK cytotox: inconclusive; Luciferase inh: inconclusive; hNpr1 antagonist: 0.0%

How did Clc1ccc(CN2CCC3(CC2)CC(c2cccnc2)=NO3)cc1 do in these assays?
NIH3T3 tox: -22.1%; HEK cytotox: inconclusive; Npr1 antag conf: 27µM*; Npr2 selectivity: inconclusive; FLuc inh counter: 4.2%; GloSensor cGMP: 24.1µM*

Results for COc1ccc(-c2nc(C(C)C)nc3c2CCN(C(C)=O)CC3)cc1 ?
NIH3T3 tox: -26.6%[138 µM]; HEK cytotox: -8.7%[172 µM]; Luciferase inh: inactive; hNpr1 antagonist: 3.4%[70.6 µM]

What do the screens show for `COc1ccc(C(=O)N2CCC3(CC2)COc2ccccc2C(=O)N3)cc1`?
NIH3T3 tox: -2.8%; HEK cytotox: -3.9%; Luciferase inh: inactive; hNpr1 antagonist: -5.6%

Results for CCOC(=O)[C@@H]1[C@@H](OC(N)=O)C(=O)N(C(C)C)C12CCN(C(=O)Cc1ccc(OC)cc1)CC2 ?
NIH3T3 tox: inconclusive; HEK cytotox: -4.4%

What do the screens show for `CC(C)c1ccc(CN2CC[C@@H]3OCC(=O)N(C(C)C)[C@H]3CC2)cc1`?
NIH3T3 tox: inconclusive; HEK cytotox: inconclusive; Luciferase inh: inactive; hNpr1 antagonist: 8.91µM*; Npr1 antag conf: 7.89µM*; Npr2 selectivity: 11.1µM*; FLuc inh counter: -0.1%[86.2 µM]; GloSensor cGMP: 6.27µM*

What do the screens show for `Cc1ccc(C2Cn3nnc(C(=O)N4CCN(C(=O)c5cccc(Cl)c5)CC4)c3CO2)cc1` (centres undefined)?
NIH3T3 tox: inconclusive; HEK cytotox: 31.6µM*; Luciferase inh: inactive; hNpr1 antagonist: inconclusive; Npr1 antag conf: 15.3µM*; Npr2 selectivity: 21.7µM*; FLuc inh counter: 1.6%; GloSensor cGMP: 13.7µM*

How did COc1cccc(C(=O)N2CCC(N3C[C@H](O)C[C@H]3C(=O)NCc3ccc(C)cc3)CC2)c1 do in these assays?
NIH3T3 tox: -8.7%; HEK cytotox: -28.3%; Luciferase inh: inactive; hNpr1 antagonist: 5.3%

What do the screens show for `O=C(NC1CCCc2c1[nH]c1ccc(Cl)cc21)c1ccncc1` (centres undefined)?
NIH3T3 tox: inconclusive; HEK cytotox: 22.4µM*; Luciferase inh: inactive; hNpr1 antagonist: inconclusive; Npr1 antag conf: inconclusive; Npr2 selectivity: -29.9%; FLuc inh counter: -4.0%; GloSensor cGMP: -27.4%

Results for O=C(c1ccc(F)cc1)N1CCC(n2cc(-c3nc(-c4ccccc4)no3)nn2)CC1 ?
NIH3T3 tox: inconclusive; HEK cytotox: inconclusive; Luciferase inh: inactive; hNpr1 antagonist: inconclusive; Npr1 antag conf: inconclusive; Npr2 selectivity: inconclusive; FLuc inh counter: -17.2%; GloSensor cGMP: 24.3µM*

How did COc1ccc(-n2c(=O)c(C(=O)NCc3cccc(F)c3)nc3cccnc32)cc1 do in these assays?
NIH3T3 tox: -8.1%; HEK cytotox: inactive

What do the screens show for `OC1CC(c2cc(N3CCN(c4nsc5ccccc45)CC3)ncn2)C1` (centres undefined)?
NIH3T3 tox: 17.8µM*; HEK cytotox: 11.2µM*; Luciferase inh: inactive; hNpr1 antagonist: 1.58µM*; Npr1 antag conf: 2.73µM*; Npr2 selectivity: 3.06µM*; FLuc inh counter: -12.5%; GloSensor cGMP: 2.43µM*

Results for CC(C)N1C(=O)CO[C@H]2CCN(Cc3ccccc3Cl)CC[C@@H]21 ?
NIH3T3 tox: inconclusive; HEK cytotox: inconclusive; Luciferase inh: inactive; hNpr1 antagonist: 2.82µM*; Npr1 antag conf: 7.89µM*; Npr2 selectivity: 11.1µM*; FLuc inh counter: 3.2%[86.2 µM]; GloSensor cGMP: 6.27µM*

How did Cc1ccc(-c2noc([C@@H]3C[C@H](NC(=O)CC(C)(C)C)CN3C)n2)cc1 do in these assays?
NIH3T3 tox: inconclusive; HEK cytotox: 89.1µM*; Luciferase inh: inactive; hNpr1 antagonist: 35.5µM*; Npr1 antag conf: inconclusive; Npr2 selectivity: inconclusive; FLuc inh counter: -25.3%[86.2 µM]; GloSensor cGMP: inconclusive

What do the screens show for `O=C(N1CCOCC1)N1C2CCC1CN(c1ccc(C(F)(F)F)cc1)C2`?
NIH3T3 tox: 14.1µM*; HEK cytotox: inconclusive; Npr1 antag conf: 21.7µM*; Npr2 selectivity: 21.7µM*; FLuc inh counter: 5.2%; GloSensor cGMP: 19.3µM*

What do the screens show for `Cc1cccc(NC(=O)N2CCc3c(c4cc(F)ccc4n3C)C2)c1`?
NIH3T3 tox: inconclusive; HEK cytotox: inconclusive; Luciferase inh: inconclusive; hNpr1 antagonist: -15.4%

What do the screens show for `CCC(=O)N1Cc2ccccc2CC2(CCCN2CC2CCCC2)C1` (centres undefined)?
NIH3T3 tox: -4.0%; HEK cytotox: inconclusive

How did Cc1ccc(-c2nc(CNC(=O)C(C)(C)N)[nH]c2-c2ccccn2)cc1 do in these assays?
NIH3T3 tox: -2.5%; HEK cytotox: inconclusive; Luciferase inh: inactive; hNpr1 antagonist: 3.1%

How did COc1ccc(C2Cn3nnc(C(=O)N4CCN(C(=O)c5cccc(F)c5)CC4)c3CO2)cc1 (centres undefined) do in these assays?
NIH3T3 tox: inconclusive; HEK cytotox: inconclusive; Luciferase inh: inactive; hNpr1 antagonist: inconclusive; Npr1 antag conf: 21.7µM*; Npr2 selectivity: 21.7µM*; FLuc inh counter: -1.3%; GloSensor cGMP: 21.7µM*
